From PubChem BioAssay
Pf growth 48h – Primary qHTS for delayed death inhibitors of the malarial parasite plastid, 48 hour incubation | P. falciparum luciferase growth in erythrocytes, 48 h | Potency, µM (highest dose often 28.7 µM), inactives show at the top dose activity change, negative = inhibition, actives largely listed as inhibitors | hit rate 5.9% among 310,000 | AID 504832, 2011
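Luciferase-expressing P. falciparum in infected erythrocytes (2% hematocrit, 0.1% parasitemia final) in RPMI 1640/0.5% Albumax were exposed to compound for 48 hours at 37 C, 5% CO2; growth read as luminescence.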
Pf growth 96h – Primary qHTS for delayed death inhibitors of the malarial parasite plastid, 96 hour incubation; Potency, µM (doses to about 28.7 µM), for the others: at the top dose activity change, negative = inhibition, actives largely listed as inhibitors; AID 504834, 2011; hit rate 6.9% among 320,000; P. falciparum luciferase reporter growth, 96 h
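Luminescence readout: decreased luciferase signal marks inhibited growth of reporter-expressing P. falciparum in infected red cells (2% hematocrit, 0.05% parasitemia final), exposed to compound two generations (96 h, 37 C, 5% CO2).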
AMA1 RON2 block – qHTS for Inhibitors of AMA1-RON; Towards Development of Antimalarial Drug Lead: Primary Screen; Plasmodium falciparum AMA1 (3D7) - RON2 peptide interaction; Potency, µM (top dose mostly 58.2 µM), for inactives: top-dose activity change, negative = inhibition, actives largely listed as inhibitors; hit rate 0.2% among 360,000; AID 720542, 2013; AlphaScreen AMA1-biotinylated RON2 peptide binding;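 also: 0% = vehicle wells and -100% = peptide control; nearly all actives have a fitted effect of over 45% in size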
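AMA1 (3D7) with his tag at 25 nM final met compounds first, then biotinylated RON2 peptide at 25 nM; detection used donor plus acceptor beads, 10 µg/mL apiece, read by AlphaScreen after 30 min at room temperature.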
HCV inhibitor – qHTS Assay for Inhibitors of Hepatitis C Virus (HCV). Huh7.5.1 HCVcc-Cre infection, luciferase reporter, 44 h. Potency, µM (top dose mostly 41.8 µM), for inactives: at the top dose activity change, negative = inhibition, most hits filed as inhibitors. AID 651820, 2012. hit rate 3.4% among 340,000
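Whole-lifecycle infectious HCVcc-Cre system; cells 1,000/well, compound then virus (~0.5 moi) added 4 h after plating, 44 h culture. Luciferase read 15 sec following 15 min substrate incubation, room temp.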
The depositor's hits bear a star; ? = inconclusive; . = no result given; [ ] = remark or other dose. The list is not random: actives were taken first. Their share in the collection is about 11%. Calls follow the shape of the dose curve; as a rule, active = well fitted curve in the direction sought with a large enough effect; inconclusive = small, poorly fitted or top-dose-only effect, or another doubt; inactive = no such curve, though single readings can be large; an effect the other way counts as inactive or inconclusive. Unless noted, % is scaled to controls: 0 for no effect and ±100 for the full control effect; potency is read from the fitted curve at half-maximal effect.

SMILES	Pf growth 48h	Pf growth 96h	AMA1 RON2 block	HCV inhibitor
O=C(c1ccccc1)N1CCCCC(S(=O)(=O)c2ccc3ccccc3c2)C1=O (stereo unspecified)	3.1%	-12.1%[5.75 µM]	-0.5%	8.1%
Cc1cc([N+](=O)[O-])ccc1NC(=O)CN1C2CCC1CC(NC(=O)NC13CC4CC(CC(C4)C1)C3)C2 (stereo unspecified)	10.4µM*	22.8%	-4.6%	2.51µM*
Cc1ccc(S(=O)(=O)N2CCCCC2)cc1	.	17.5%	-5.2%	6.0%
CCOc1ccc(CN2CCN(CC(O)Cn3c4ccccc4c4ccccc43)CC2)cc1 (stereo unspecified)	2.08µM*	?	10.7%	17.7%
CCCCn1c(N)c(N(CC(C)C)C(=O)C2CCN(S(=O)(=O)c3ccc(C)cc3C)CC2)c(=O)[nH]c1=O	13.1µM*	?	-8.7%	?
CC(C(=O)NCc1ccc(F)cc1)n1ccc2cc(S(=O)(=O)N3CCCC3)ccc21 (stereo unspecified)	?	?	1.8%	11.2µM*
COc1cc(Cl)c(C)cc1NC(=O)CNC(C)c1ccccc1OC (stereo unspecified)	-12.2%	9.28µM*	-22.1%	?
CCCOc1cccc(C2C(C(=O)c3cc4ccccc4o3)=C(O)C(=O)N2c2cc(C)on2)c1 (stereo unspecified)	?	3.7µM*	29.3%	1.4%
COc1cc2c(C#CCCO)c(-c3ccsc3)oc(=O)c2cc1OC	.	.	-7.9%	10µM*
Cc1c2c(n3c(nc4ccccc43)c1C#N)N(c1ccccc1)CC2	2.08µM*	0.657µM*	.	-0.3%
Oc1ccc(-c2nccs2)cc1	.	.	30.1%	-0.8%
CCn1cc(CNC(=O)c2cccc([N+](=O)[O-])c2)c(C)n1	16.3%	371.5%	4.4%[11.6 µM]	2.7%
COc1ccc(CC(=O)Nc2nnc(SCc3ccccc3)s2)cc1S(=O)(=O)N1CCOCC1	-26.0%	.	-0.7%	?
COC(=O)c1cccc(C23CC4(C2)[C@H](CN(Cc2ccc(-c5ccccc5)cc2)[C@@H]4c2ccccc2)C3c2ccccc2)c1 (stereo partly specified)	11.7µM*	1.65µM*	3.5%	-8.0%
CCNc1nc(NCC)n2c(SCC(=O)Nc3ccccc3Cl)nnc2n1	?	?	-22.2%	?
CCN(C(=O)c1cnc(OC)cc1C(F)(F)F)c1ccc(Cl)cc1Cl	-1.5%	0.0%	-15.4%	-6.9%
Cc1sc2ncnc(OCC(=O)N3CCN(C(=O)c4ccco4)CC3)c2c1C	21.6%	-12.3%	0.8%	-11.0%
C#CCn1c(=NC(=O)c2ccco2)sc2cccc(Cl)c21	19.1%	14.9%	16.4%	-3.3%
Cc1cccc[n+]1CC(=O)c1ccc(NC(=O)c2ccccc2)cc1	2.94µM*	10.9%	-2.7%	10.3%
CCNC(=O)N(C)C[C@H]1N[C@@](C)(C(=O)OC)[C@H]2C(=O)N(Cc3ccccc3)C(=O)[C@@H]12	.	.	-1.7%	17.7%
Cc1cc(C(C)(C)C)cc(C)c1COC(=O)CN1C(=O)NC2(CCCC2)C1=O	?	?	19.9%	-16.7%
COc1cccc(NC(=O)C(NCCC(C)C)c2ccccc2)c1 (stereo unspecified)	.	?	-8.7%	-19.6%
Cn1c(=NC(=O)CCl)sc2ccccc21	?	5.22µM*	-2.4%	2µM*
Cn1c2ccccc2c2nnc(SCC(=O)NC3CCCC3)nc21	30.5%	?	-2.9%	-0.6%
CCCN(CCC)CCNC(=O)C1CCN(Cc2nc(-c3ccc(Cl)cc3)oc2C)CC1	4.65µM*	?	-11.1%	0.794µM*
SMILES	Pf growth 48h	Pf growth 96h	AMA1 RON2 block	HCV inhibitor
CCN1C(=O)N(CC)C2C1N(CO)C(=O)N2CO (stereo unspecified)	12.7%	16.2%	-3.5%	2.5%
c1ccc2c(-c3[nH]ncc3CNCCCn3ncc4ccccc43)cccc2c1	14.7µM*	12.1%	-11.2%	10µM*
Fc1cccc(F)c1-n1c(CN2CCCC2)csc1=S	?	5.86µM*	-22.0%	?
O=C(NC(=S)N1CCCCCC1)c1ccccc1Cl	5.22µM*	-11.6%	54.9%	-18.8%
COC(=O)c1ccc(COc2ccccc2/C=C(\C#N)C(=O)Nc2c(C)cccc2C)cc1	?	13.1µM*	5.5%	?
CC(=O)NC12CC3CC(C1)CC(C(=O)N1CCN(S(=O)(=O)c4cccc(F)c4)CC1)(C3)C2	?	-28.9%	-3.0%	7.7%
CCC(C)Sc1cc(C)c(C#N)c2nc3ccccc3n12 (stereo unspecified)	8.28µM*	2.94µM*	-7.6%[2.32 µM]	?
